Laboratory results reported in PubChem BioAssay AID1159580 (chemical genetic matrix, 2015).
In all, about 5,500 compounds went through this assay and about 2,000 (36%) were called active. About 18% were inconclusive and are not listed. Rule as the data show it: active = normalized growth mostly below about 0.91 (no sharp cut-off); inconclusive = no clear call, values can overlap the other calls; inactive = mostly above about 0.92. The list shows a part of the results.

Experiment: chemical genetic growth profiling, strain panel (AID 1159580);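 also: tested at 20 µM; growth read once vehicle control cultures reached saturation at 30 °C; 1 = growth at the plate median or of vehicle wells; lower values mean less growth of the strain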
Conditions: growth OD

Measured: normalized growth

CC(=O)O[C@@H]1CC2C(C)(C)[C@H](O)C[C@H](O)[C@]2(C)C2CC[C@@]3(C)[C@H](c4ccoc4)OC(=O)[C@H]4O[C@]43[C@@]21C (stereo not given in full)
inactive: S. cerevisiae deletion strains, locus YAL021C, strain ccr4, stronger effect = lower value 1.01 | S. cerevisiae deletion strains, locus YAL026C, strain drs2, stronger effect = lower value 0.993 | S. cerevisiae deletion strains, locus YAL030W, strain snc1, stronger effect = lower value 0.995 | S. cerevisiae deletion strains, locus YBL061C, strain skt5, stronger effect = lower value 0.988 | S. cerevisiae deletion strains, locus YBR009C, strain hhf1, stronger effect = lower value 0.974 | S. cerevisiae deletion strains, locus YBR021W, strain FUR4, stronger effect = lower value 0.959 | S. cerevisiae deletion strains, locus YBR023C, strain chs3, stronger effect = lower value 0.985 | S. cerevisiae deletion strains, locus YBR171W, strain sec66, stronger effect = lower value 0.986 | S. cerevisiae deletion strains, locus YBR229C, strain ROT2, stronger effect = lower value 0.952 | S. cerevisiae deletion strains, locus YBR231C, strain swc5, stronger effect = lower value 0.983 | S. cerevisiae deletion strains, locus YBR279W, strain paf1, stronger effect = lower value 0.988 | S. cerevisiae deletion strains, locus YCL011C, strain gbp2, stronger effect = lower value 0.984 | S. cerevisiae deletion strains, locus YCL016C, strain dcc1, stronger effect = lower value 0.996 | S. cerevisiae deletion strains, locus YCL029C, strain bik1, stronger effect = lower value 0.987 | S. cerevisiae deletion strains, locus YCL061C, strain MRC1, stronger effect = lower value 0.99 | S. cerevisiae deletion strains, locus YCL069W, strain vba3, stronger effect = lower value 0.989 | S. cerevisiae deletion strains, locus YCR088W, strain abp1, stronger effect = lower value 0.995 | S. cerevisiae deletion strains, locus YDL005C, strain med2, stronger effect = lower value 0.985 | S. cerevisiae deletion strains, locus YDL035C, strain GPR1, stronger effect = lower value 0.982 | S. cerevisiae deletion strains, locus YDL040C, strain nat1, stronger effect = lower value 0.984 | S. cerevisiae deletion strains, locus YDL074C, strain BRE1, stronger effect = lower value 0.987 | S. cerevisiae deletion strains, locus YDL101C, strain DUN1, stronger effect = lower value 1 | S. cerevisiae deletion strains, locus YDL185W, strain tfp1, stronger effect = lower value 0.981 | S. cerevisiae deletion strains, locus YDL192W, strain arf1, stronger effect = lower value 0.988 | S. cerevisiae deletion strains, locus YDR001C, strain nth1, stronger effect = lower value 0.979 | S. cerevisiae deletion strains, locus YDR069C, strain doa4, stronger effect = lower value 0.983 | S. cerevisiae deletion strains, locus YDR101C, strain arx1, stronger effect = lower value 0.957 | S. cerevisiae deletion strains, locus YDR137W, strain rgp1, stronger effect = lower value 1.03 | S. cerevisiae deletion strains, locus YDR159W, strain sac3, stronger effect = lower value 0.968 | S. cerevisiae deletion strains, locus YDR162C, strain NBP2, stronger effect = lower value 0.993 | S. cerevisiae deletion strains, locus YDR195W, strain ref2 0.935 | S. cerevisiae deletion strains, locus YDR297W, strain sur2, stronger effect = lower value 0.996 | S. cerevisiae deletion strains, locus YDR318W, strain mcm21, stronger effect = lower value 0.995 | S. cerevisiae deletion strains, locus YDR334W, strain swr1, stronger effect = lower value 0.99 | S. cerevisiae deletion strains, locus YDR335W, strain msn5, stronger effect = lower value 0.989 | S. cerevisiae deletion strains, locus YDR388W, stronger effect = lower value 0.994 | S. cerevisiae deletion strains, locus YDR392W, strain spt3, stronger effect = lower value 0.913 | S. cerevisiae deletion strains, locus YDR502C, strain sam2, stronger effect = lower value 1 | S. cerevisiae deletion strains, locus YEL003W, strain gim4, stronger effect = lower value 0.987 | S. cerevisiae deletion strains, locus YEL037C, strain rad23, stronger effect = lower value 0.987 | S. cerevisiae deletion strains, locus YEL061C, strain CIN8 (second series), stronger effect = lower value 0.977 | S. cerevisiae deletion strains, locus YER015W, strain faa2, stronger effect = lower value 0.981 | S. cerevisiae deletion strains, locus YER016W, strain bim1, stronger effect = lower value 0.99 | S. cerevisiae deletion strains, locus YER110C, stronger effect = lower value 0.978 | S. cerevisiae deletion strains, locus YER111C, strain swi4, stronger effect = lower value 0.976 | S. cerevisiae deletion strains, locus YER155C, strain BEM2 (second series), stronger effect = lower value 0.997 | S. cerevisiae deletion strains, locus YER155C, strain BEM2, stronger effect = lower value 1 | S. cerevisiae deletion strains, locus YER167W, strain BCK2, stronger effect = lower value 0.98 | S. cerevisiae deletion strains, locus YFR010W, strain ubp6, stronger effect = lower value 0.983 | S. cerevisiae deletion strains, locus YGL078C, strain dbp3, stronger effect = lower value 1 | S. cerevisiae deletion strains, locus YGL086W, strain mad1, stronger effect = lower value 0.996 | S. cerevisiae deletion strains, locus YGL167C, strain pmr1, stronger effect = lower value 0.995 | S. cerevisiae deletion strains, locus YGL173C, strain kem1, stronger effect = lower value 0.962 | S. cerevisiae deletion strains, locus YGL227W, strain vid30, stronger effect = lower value 0.986 | S. cerevisiae deletion strains, locus YGL240W, strain doc1, stronger effect = lower value 0.971 | S. cerevisiae deletion strains, locus YGL248W, strain PDE1, stronger effect = lower value 1.01 | S. cerevisiae deletion strains, locus YGL253W, strain hxk2, stronger effect = lower value 0.955 | S. cerevisiae deletion strains, locus YGR078C, strain PAC10, stronger effect = lower value 1.02 | S. cerevisiae deletion strains, locus YGR135W, strain pre9, stronger effect = lower value 1.06 | S. cerevisiae deletion strains, locus YGR252W, strain gcn5, stronger effect = lower value 1.07 | S. cerevisiae deletion strains, locus YHR013C, strain ard1, stronger effect = lower value 0.963 | S. cerevisiae deletion strains, locus YHR027C, strain rpn1, stronger effect = lower value 1 | S. cerevisiae deletion strains, locus YHR079C, strain IRE1 (second series), stronger effect = lower value 0.987 | S. cerevisiae deletion strains, locus YHR094C, strain hxt1, stronger effect = lower value 0.978 | S. cerevisiae deletion strains, locus YHR129C, strain ARP1, stronger effect = lower value 0.993 | S. cerevisiae deletion strains, locus YHR142W, strain chs7, stronger effect = lower value 0.98 | S. cerevisiae deletion strains, locus YHR200W, strain rpn10, stronger effect = lower value 0.983 | S. cerevisiae deletion strains, locus YIL066C, strain RNR3, stronger effect = lower value 0.965 | S. cerevisiae deletion strains, locus YIL073C, strain SPO22, stronger effect = lower value 0.997 | S. cerevisiae deletion strains, locus YIL125W, strain kgd1, stronger effect = lower value 0.946 | S. cerevisiae deletion strains, locus YIR030C, strain dcg1, stronger effect = lower value 0.985 | S. cerevisiae deletion strains, locus YJL092W, strain hpr5, stronger effect = lower value 0.984 | S. cerevisiae deletion strains, locus YJL095W, strain BCK1 (second series), stronger effect = lower value 1 | S. cerevisiae deletion strains, locus YJL095W, strain BCK1, stronger effect = lower value 1.05 | S. cerevisiae deletion strains, locus YJL115W, strain asf1, stronger effect = lower value 0.984 | S. cerevisiae deletion strains, locus YJL129C, strain trk1, stronger effect = lower value 0.979 | S. cerevisiae deletion strains, locus YJL134W, strain LCB3, stronger effect = lower value 0.987 | S. cerevisiae deletion strains, locus YJL154C, strain vps35, stronger effect = lower value 0.996 | S. cerevisiae deletion strains, locus YJL164C, strain tpk1, stronger effect = lower value 0.979 | S. cerevisiae deletion strains, locus YJL166W, strain qcr8, stronger effect = lower value 0.99 | S. cerevisiae deletion strains, locus YJL168C, strain set2, stronger effect = lower value 0.984 | S. cerevisiae deletion strains, locus YJL187C, strain SWE1 (second series), stronger effect = lower value 1.02 | S. cerevisiae deletion strains, locus YJL187C, strain SWE1, stronger effect = lower value 1 | S. cerevisiae deletion strains, locus YJR043C, strain POL32, stronger effect = lower value 0.963 | S. cerevisiae deletion strains, locus YKL009W, strain mrt4, stronger effect = lower value 0.988 | S. cerevisiae deletion strains, locus YKL068W, stronger effect = lower value 0.997 | S. cerevisiae deletion strains, locus YKL085W, strain MDH1 (second series), stronger effect = lower value 0.994 | S. cerevisiae deletion strains, locus YKL085W, strain MDH1, stronger effect = lower value 0.994 | S. cerevisiae deletion strains, locus YKL160W, strain elf1, stronger effect = lower value 1.02 | S. cerevisiae deletion strains, locus YKR001C, strain vps1, stronger effect = lower value 0.975 | S. cerevisiae deletion strains, locus YKR026C, strain gcn3, stronger effect = lower value 0.968 | S. cerevisiae deletion strains, locus YKR091W, strain srl3, stronger effect = lower value 0.983 | S. cerevisiae deletion strains, locus YLL001W, strain dnm1, stronger effect = lower value 0.984 | S. cerevisiae deletion strains, locus YLL026W, stronger effect = lower value 0.986 | S. cerevisiae deletion strains, locus YLL041C, strain sdh2, stronger effect = lower value 0.994 | S. cerevisiae deletion strains, locus YLR027C, strain aat2, stronger effect = lower value 0.993 | S. cerevisiae deletion strains, locus YLR039C, strain RIC1, stronger effect = lower value 1 | S. cerevisiae deletion strains, locus YLR058C, strain SHM2, stronger effect = lower value 0.982 | S. cerevisiae deletion strains, locus YLR102C, strain apc9, stronger effect = lower value 0.982 | S. cerevisiae deletion strains, locus YLR221C, strain rsa3, stronger effect = lower value 0.972 | S. cerevisiae deletion strains, locus YLR258W, strain gsy2, stronger effect = lower value 0.995 | S. cerevisiae deletion strains, locus YLR262C, strain YPT6 (second series), stronger effect = lower value 1 | S. cerevisiae deletion strains, locus YLR268W, strain sec22, stronger effect = lower value 0.976 | S. cerevisiae deletion strains, locus YLR320W, strain mms22, stronger effect = lower value 0.986 | S. cerevisiae deletion strains, locus YLR330W, strain CHS5, stronger effect = lower value 0.994 | S. cerevisiae deletion strains, locus YLR342W, strain FKS1, stronger effect = lower value 0.984 | S. cerevisiae deletion strains, locus YLR357W, strain rsc2, stronger effect = lower value 0.987 | S. cerevisiae deletion strains, locus YLR370C, strain arc18, stronger effect = lower value 0.994 | S. cerevisiae deletion strains, locus YLR371W, strain rom2, stronger effect = lower value 0.959 | S. cerevisiae deletion strains, locus YLR384C, strain iki3, stronger effect = lower value 0.994 | S. cerevisiae deletion strains, locus YLR418C, strain cdc73, stronger effect = lower value 1.03 | S. cerevisiae deletion strains, locus YML016C, strain PPZ1, stronger effect = lower value 0.968 | S. cerevisiae deletion strains, locus YML032C, strain rad52, stronger effect = lower value 0.963 | S. cerevisiae deletion strains, locus YML120C, strain ndi1, stronger effect = lower value 0.996 | S. cerevisiae deletion strains, locus YML124C, strain tub3, stronger effect = lower value 0.975 | S. cerevisiae deletion strains, locus YMR058W, strain fet3, stronger effect = lower value 0.989 | S. cerevisiae deletion strains, locus YMR078C, strain ctf18, stronger effect = lower value 0.988 | S. cerevisiae deletion strains, locus YMR125W, strain sto1, stronger effect = lower value 0.993 | S. cerevisiae deletion strains, locus YMR129W, stronger effect = lower value 1.01 | S. cerevisiae deletion strains, locus YMR205C, strain PFK2, stronger effect = lower value 0.967 | S. cerevisiae deletion strains, locus YMR223W, strain ubp8, stronger effect = lower value 1 | S. cerevisiae deletion strains, locus YMR231W, strain pep5, stronger effect = lower value 0.988 | S. cerevisiae deletion strains, locus YMR307W, strain GAS1, stronger effect = lower value 0.972 | S. cerevisiae deletion strains, locus YNL067W, strain RPL9B, stronger effect = lower value 1.02 | S. cerevisiae deletion strains, locus YNL071W, strain lat1, stronger effect = lower value 0.987 | S. cerevisiae deletion strains, locus YNL153C, strain GIM3, stronger effect = lower value 1.01 | S. cerevisiae deletion strains, locus YNL209W, strain ssb2, stronger effect = lower value 1 | S. cerevisiae deletion strains, locus YNL233W, strain BNI4, stronger effect = lower value 1.02 | S. cerevisiae deletion strains, locus YNL248C, strain rpa49, stronger effect = lower value 1.01 | S. cerevisiae deletion strains, locus YNL250W, strain rad50, stronger effect = lower value 1.02 | S. cerevisiae deletion strains, locus YNL271C, strain bni1, stronger effect = lower value 0.988 | S. cerevisiae deletion strains, locus YNL298W, strain CLA4, stronger effect = lower value 0.982 | S. cerevisiae deletion strains, locus YNL307C, strain MCK1, stronger effect = lower value 0.992 | S. cerevisiae deletion strains, locus YNL322C, strain KRE1 (second series), stronger effect = lower value 0.979 | S. cerevisiae deletion strains, locus YNL322C, strain KRE1, stronger effect = lower value 0.999 | S. cerevisiae deletion strains, locus YNR049C, strain mso1, stronger effect = lower value 0.994 | S. cerevisiae deletion strains, locus YNR052C, strain pop2, stronger effect = lower value 1.01 | S. cerevisiae deletion strains, locus YOL006C, strain TOP1, stronger effect = lower value 1.05 | S. cerevisiae deletion strains, locus YOL012C, strain htz1 0.767 | S. cerevisiae deletion strains, locus YOL147C, strain pex11, stronger effect = lower value 0.991 | S. cerevisiae deletion strains, locus YOR001W, strain rrp6, stronger effect = lower value 1.01 | S. cerevisiae deletion strains, locus YOR061W, strain CKA2, stronger effect = lower value 0.939 | S. cerevisiae deletion strains, locus YOR069W, strain VPS5, stronger effect = lower value 1 | S. cerevisiae deletion strains, locus YOR070C, strain gyp1, stronger effect = lower value 0.999 | S. cerevisiae deletion strains, locus YOR080W, strain dia2, stronger effect = lower value 0.989 | S. cerevisiae deletion strains, locus YOR083W, strain WHI5, stronger effect = lower value 1.02 | S. cerevisiae deletion strains, locus YOR106W, strain vam3, stronger effect = lower value 1 | S. cerevisiae deletion strains, locus YOR136W, strain idh2, stronger effect = lower value 0.993 | S. cerevisiae deletion strains, locus YOR144C, strain elg1, stronger effect = lower value 0.98 | S. cerevisiae deletion strains, locus YOR184W, strain ser1, stronger effect = lower value 0.967 | S. cerevisiae deletion strains, locus YOR265W, strain rbl2, stronger effect = lower value 0.999 | S. cerevisiae deletion strains, locus YOR270C, strain vph1, stronger effect = lower value 0.828 | S. cerevisiae deletion strains, locus YOR290C, strain snf2, stronger effect = lower value 0.923 | S. cerevisiae deletion strains, locus YOR316C, strain cot1, stronger effect = lower value 0.981 | S. cerevisiae deletion strains, locus YPL051W, strain arl3, stronger effect = lower value 1.03 | S. cerevisiae deletion strains, locus YPL055C, strain LGE1, stronger effect = lower value 0.957 | S. cerevisiae deletion strains, locus YPL078C, strain atp4, stronger effect = lower value 0.999 | S. cerevisiae deletion strains, locus YPL106C, strain sse1, stronger effect = lower value 1 | S. cerevisiae deletion strains, locus YPL240C, strain hsp82, stronger effect = lower value 1 | S. cerevisiae deletion strains, locus YPR119W, strain clb2, stronger effect = lower value 0.994 | S. cerevisiae deletion strains, locus YPR141C, strain kar3, stronger effect = lower value 0.982 | S. cerevisiae deletion strains, locus YPR163C, strain tif3, stronger effect = lower value 0.975 | S. cerevisiae deletion strains, locus YPR167C, strain met16, stronger effect = lower value 0.99 | S. cerevisiae deletion strains, strain wtn01, stronger effect = lower value 0.949 | S. cerevisiae strains, strain wild type, stronger effect = lower value 0.976
